# According to PubChem BioAssay AID1117283 (Broad Institute, 2014):
# Results with a measured potency or affinity are listed apart. The source made the active and inactive calls.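 Rule for the calls: active = fluorescent signal decreased by at least 40%; inconclusive = no clear call, values can overlap the other calls; inactive = the rest, including activity opposite to the expected direction.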
# Experiment: inhibition of fibronectin matrix deposition – AH1F cells, Alexa488-fibronectin fluorescence, cherry-pick, set 2, dose response (AID 1117283);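 note: AH1F fibroblasts given Alexa488-labelled fibronectin at 24 nM final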
# Settings: AH1F fibroblasts, overnight; series mostly up to 35 µM
row,SMILES,outcome
1,O=C(CCNS(=O)(=O)c1cccc2nonc12)NC1CCCc2ccccc21 (stereo not given),inactive
2,CC(C)(C)[S@](=O)N1Cc2cc(C(=O)NCc3ccccc3F)nc(-c3cccc(-c4cncnc4)c3)c2[C@@H]1CCO,inactive
3,COc1ccccc1N(CC(=O)N(CC(C)C)CC(C)C)S(=O)(=O)c1cccs1,inactive
4,O=C(Nc1ccc(Cl)cc1)N1C[C@H]2[C@@H](c3ccccc31)[C@H](CO)N2CC1CCCC1,inactive
5,C[C@H](O)C#Cc1ccc2c(c1)O[C@H](CN(C)C)[C@@H](C)CN([C@H](C)CO)S2(=O)=O,inactive
